This is a sample that favours compounds with a hit; in the whole collection about 17% have one here.
TDP1 cell CPT – growth inhibition of DT40 Tdp1-/-;hTDP1 cells with camptothecin (screen for TDP1 inhibitors) | Potency, µM (highest dose often 46.2 µM), without a hit: at the top dose activity change, negative = growth inhibition, most hits filed as inhibitors | AID 686979 | 12% of 420,000 active | chicken DT40 Tdp1-/-;hTDP1 cells + 20 nM CPT, ATP luminescence, 48 h; also: % is scaled to controls: 0 for no effect and ±100 for the full control effect; nearly all actives have a fitted effect of over 55% in size
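Chicken DT40 Tdp1-/- cells stably complemented with human TDP1 were seeded at 400 cells/well in medium containing 20 nM camptothecin, exposed to pin-transferred compounds, and grown at 37 °C for at least 48 hr. Viability was read as ATP luminescence.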
HepG2 viability – HepG2 cytotoxicity, counter-screen for TGF-b inhibitors; HepG2 CAGA-GFP viability, ATP luminescence, 18 h; Potency, µM (series often up to 46.1 µM), for the others: top-dose activity change, negative = cytotoxicity, most hits filed as cytotoxic; 0.76% of 410,000 active; AID 588856
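CellTiter-Glo luminescence gave cytotoxicity after 18 hours at 37 degrees C. The cells were HepG2 CAGA-GFP in 1% FBS DMEM, stimulated with 500 pg/mL TGF-beta after compound addition. %Activity was normalised to no-cell wells (complete cell-killing) and DMSO (no toxicity), and curves were fitted and classified.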
TDP1 cell noCPT – qHTS for Inhibitors of human tyrosyl-DNA phosphodiesterase 1 (TDP1): qHTS in cells in absence of CPT; DT40 Tdp1-/- hTDP1 cells, no CPT, ATP luminescence, 48 h; Potency, µM (series often up to 46.2 µM), for the others: at the highest dose activity change, negative = growth inhibition, hits mostly inhibitors; 15% of 420,000 active; also: % is scaled to controls: 0 for no effect and ±100 for the full control effect; nearly all actives have a fitted effect of over 55% in size
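Growth of hTDP1-complemented DT40 Tdp1-knockout cells is measured by ATP luminescence after at least 48 hr compound exposure at 37 °C, with DMSO substituting for the 20 nM CPT used in the parallel screen.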
ATXN2 expr inh – reduces ATXN2 reporter expression in HEK-293 cells. HEK-293 ATXN2-luciferase reporter, luminescence, 24 h. Potency, µM (highest dose often 57 µM), inactives show at the top dose activity change, negative = inhibition, most hits filed as inhibitors. 0.72% of 360,000 active. AID 1745845; also: % is scaled to controls: 0 for no effect and ±100 for the full control effect; nearly all actives have a fitted effect of over 55% in size
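ATXN2-luciferase reporter cells (luciferase flanked by upstream and downstream ATXN2 gene portions) were treated 24 h at 37 °C with compounds at up to 57 uM. SteadyGlo luminescence gave expression; GF-AFC fluorescence gave viability.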
ATXN viability – viability counter-screen for ATXN expression inhibitors; S2 cells (HEK-293 line with an ATXN2-luciferase reporter) viability, CellTiter-Fluor protease fluorescence, 24 h; Potency, µM (titrated, usually from 56.7 µM), usual class: cytotoxic; 0.49% of 400,000 active; also: nearly all actives have a fitted effect of over 40% in size
TGFb inhibitor – inhibitors of TGF-b signaling; HepG2 CAGA-GFP TGF-b/SMAD3 reporter, GFP fluorescence, 18 h; TGF-beta stimulated, 500 pg/mL final; Potency, µM (titrated, usually from 46.1 µM), without a hit: at the highest dose activity, negative = inhibition, usual class: inhibitors; 1.2% of 410,000 active; also: % is scaled to controls: 0 for no effect and ±100 for the full control effect; nearly all actives have a fitted effect of over 65% in size
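HEPG2 CAGA-GFP cells (1000/well, DMEM with 1% FBS) were pre-incubated 2 h at 37 degrees C, given compound by pin tool, then stimulated with TGF-beta at 500 pg/mL final for 18 h before per-cell GFP fluorescence imaging.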
* hit, by the source's call; i = inactive; ? = inconclusive; . = no result given. Calls follow the shape of the dose curve; as a rule, active = well fitted curve in the direction sought with a large enough effect; inconclusive = small, poorly fitted or top-dose-only effect, or another doubt; inactive = no such curve, though single readings can be large; an effect the other way counts as inactive or inconclusive. Potency is read from the fitted curve at half-maximal effect.

SMILES	TDP1 cell CPT	HepG2 viability	TDP1 cell noCPT	ATXN2 expr inh	ATXN viability	TGFb inhibitor
Cc1ccc(N/C(N)=N/c2nc(C)cc(C)n2)cc1	14.6µM*	-1.6%	20.6µM*	0.2%	i	0.0%
CCN(CC)Cc1cc(O)c(CN(CC)CC)cc1O	6.51µM*	-3.0%	4.11µM*	-23.6%	.	-3.0%
CCCn1c2ccccc2c2nnc(SCCN3CCOCC3)nc21	?	-6.2%	?	-13.4%	i	15.3%
Fc1ccc(-c2cc(-c3ccccc3)c3c(n2)-c2cc(F)ccc2OC3)cc1	-11.4%	-1.6%	-15.2%	-5.7%	i	-0.6%
O=C(Nc1ccc(Oc2ccccc2)cc1)c1csc([C@H]2C[C@H](O)[C@@H](CO)O2)n1	16.4µM*	-5.6%	10.3µM*	?	i	-5.7%
Oc1[nH]c2ccc(Br)cc2c1N=NC(=S)NCC1CCCO1 (stereo unspecified)	?	0.5%	?	-15.5%	?	-3.9%
CN(Cc1nccn1C)C(=O)c1cc(COc2ccc3ncccc3c2)on1	-41.7%	-7.1%	18.4µM*	-18.3%	i	-1.5%
NC(=O)c1ccsc1NC(=O)CSc1nnc(NC2CC2)s1	-4.4%	15.3%	-2.0%	-3.1%	i	-6.5%
Cc1ccc2c(c1)[C@H]1[C@H](CO2)[C@H](c2ccccc2)[C@]2(C)C(=O)Nc3ccc(Cl)cc3C(=O)N12	?	2.0%	14.6µM*	1.1%	i	5.2%
COc1ccc(OC)c(NC2=C(c3ccccc3)C(=O)c3ccccc32)c1	1.46µM*	-19.8%	1.03µM*	.	.	-35.5%
C[C@H]1CN([C@@H](C)CO)S(=O)(=O)c2ccc(Br)cc2O[C@H]1CN(C)S(=O)(=O)c1ccccc1F	2.9%	12.3%	4.5%	1.4%	i	16.1%
S=C1SCN(Cc2cccnc2)CN1Cc1cccnc1	0.82µM*	-98.3%	0.82µM*	?	.	?
O=C(Cc1ccc(NC(=O)N2CCSc3ncccc32)cc1)NCc1ccccc1	?	-17.3%	?	.	.	0.0%
CC(C)c1cc(N2CCN(C(=O)c3ccco3)CC2)n2c(nc3ccccc32)c1C#N	14.6µM*	-18.3%	20.6µM*	-11.9%	i	-5.6%
CCN(CC)c1ccc2cc(C(=O)c3cccs3)c(=O)oc2c1	18.4µM*	-12.9%	?	22.1%	.	239.3%
CCC(c1nc2ccccc2[nH]1)N(CCCn1ccnc1)C(=O)c1ccc(C(F)(F)F)cc1 (stereo unspecified)	?	-24.1%	-19.8%	6.8%	?	-10.7%
O=C(CCN1CCN(c2ccccc2)CC1)N/N=C/c1ccc([N+](=O)[O-])o1	10.3µM*	-63.9%	?	?	i	?
CC1CCN(c2nn3c(=O)c(C(=O)NCCc4ccc(Cl)cc4)cnc3s2)CC1	?	1.6%	-3.4%	7.6%	i	-3.7%
Cc1cccc(NC(=O)c2nc[nH]c2C(=O)NC[C@@H](C)O)c1	12.4%	-1.1%	-20.8%	-10.0%	?	16.5%
CC(C)Oc1ccccc1-c1nc(SCC(=O)c2ccc(F)cc2)n[nH]1	20.6µM*	-37.5%	16.4µM*	-8.7%	i	-26.8%
O=C(N/N=C/c1sc2ccccc2c1O)c1ccccc1	0.92µM*	-52.8%	0.651µM*	?	i	-12.9%
CCOc1ccc(CNC(=O)Cc2ccc(NC(=O)N3CCSc4ncccc43)cc2)cc1	16.4µM*	-1.6%	16.4µM*	.	.	0.0%
COC(=O)c1c(SCC(=O)NC2CCCCC2)[nH]c2ccccc2c1=O	14.1%	-5.2%	?	.	i	5.1%
CCC(C(=O)NCCc1ccc(Cl)cc1)n1ccc2cc(S(=O)(=O)N3CCCCC3)ccc21 (stereo unspecified)	13µM*	-35.8%	?	-6.7%	?	-26.7%
Cc1cc(C(=O)NNC(=O)c2ccc(Cl)c(S(N)(=O)=O)c2)c(C)o1	-5.9%	0.1%	5.8%	-6.3%	i	-7.7%
SMILES	TDP1 cell CPT	HepG2 viability	TDP1 cell noCPT	ATXN2 expr inh	ATXN viability	TGFb inhibitor
Cc1ccc(Cn2cnc3c(oc4ccccc43)c2=O)cc1	-3.9%	0.6%	-21.4%	12.4%	i	-0.8%
COc1ccc2c(CNCCc3ccco3)c(C(=O)O)n(Cc3ccc(C)cc3)c2c1	-19.3%	-14.5%	?	-0.2%	?	-1.6%
Cc1ccc(-c2nc3cc(C)c(Br)c(C)n3c2Cc2cccc(F)c2)cc1	7.31µM*	-9.8%	10.3µM*	97.8%	i	-8.4%
Cc1cccc(CN2C(=O)c3ccccc3S(=O)(=O)c3ccc(C(=O)N4CCN(c5cc(C)ccc5C)CC4)cc32)c1	-21.2%	4.8%	-28.2%	1.0%	i	?
COc1ccc(CCNC(=O)Cn2nnc(C(=O)Nc3cc(C)ccc3C)c2N)cc1OC	?	0.3%	-30.0%	-17.6%	i	-7.6%
COc1cc(NC(=O)c2cnn3c(C)cc(C)nc23)c(OC)cc1Cl	2.1%	-18.3%	-3.1%	13.1%	i	-7.0%
CC(=O)c1ccc(C(=O)Nc2nnc(-c3ccc(Cl)cc3)o2)cc1	9.2µM*	-4.4%	9.2µM*	?	i	3.3%
CCOC1=C2CN(S(=O)(=O)c3ccc(C)cc3)[C@H](c3ccc(CC)cc3)C[C@@H]2N(S(=O)(=O)c2ccc(C)cc2)[C@H](c2ccccc2)C1	?	-22.6%	?	-7.3%	?	-6.1%
O=C(/C=C/C=C/c1ccccc1)CC1(O)C(=O)N(CCc2ccccc2)c2ccccc21 (stereo unspecified)	20.6µM*	-95.5%	18.4µM*	-15.9%	i	?
O=C(COc1ccccc1/C=C1\SC(=S)NC1=O)Nc1ccc(F)cc1	?	-31.4%	10.3µM*	?	?	?
CCn1cc(CN2CCC(n3nccc3NC(=O)C3CCCC3)CC2)cn1	9.9%	2.0%	-3.4%	2.5%	i	0.3%
